From PubChem BioAssay
In the library only some 2.1% were active in any assay of this set; here they are far more common.
CF NFkB block – inhibitors of cystic fibrosis induced NF-kB | inhibition, % at 5 µM | actives 0.86% (n = 360,000) | AID 588850 | KKLEB NF-kB-GFP reporter, PAF-induced, GFP fluorescence overnight;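 active = at least 50% inhibition at 5 µM, scaled per plate between neutral and stimulator controls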;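 note: PAF is a Pseudomonas aeruginosa culture filtrate used as stimulus; plate controls were PAF-stimulated DMSO wells for no effect and unstimulated DMSO wells for full effect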
PAX8 inh HTS – PAX8 transcriptional activity inhibition. AID 652154. inhibition, % at 12.6 µM. RMG-I TPO-luciferase reporter, SteadyGlo, 24 h. actives 1.2% (n = 360,000);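 active = mean replicate inhibition at least 60% with every replicate also reaching 60%; inconclusive = only one of the two criteria is met; inactive = mean below 60% and not all replicates reaching 60%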;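 note: luciferase light reporting Pax8 driven TPO promoter activity; plate controls were median of neutral control wells for no effect and mitoxantrone controls for full effect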
EWS-Fli inh – EWS/Fli transcriptional activity inhibition | A673 NR0B1-luciferase reporter, viability-normalised | inhibition, % at 12.6 µM | actives 0.67% (n = 350,000);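 active = mean inhibition of at least 50% after viability correction, with every replicate also passing that limit; inconclusive = mean reaches 50% but only one of two replicates passes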;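 note: firefly luciferase signal divided by Alamar Blue viability fluorescence both relative to DMSO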
KKLEB tox – counter-screen for CF NF-kB inhibitors: cytotoxicity. KKLEB CF airway cells viability, ATPlite luminescence, overnight; hits give low values; cells stimulated with P. aeruginosa culture filtrate. AID 602141. actives 0.36% (n = 360,000). activity change (cytotoxicity), % at 5 µM;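 active = corrected activity change at or below -50% at 5 µM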
HIF-2a block – inhibitors of HIF-2a; inhibition, % at 18.8 µM; 786-0 RCC cells HIF-2a reporter, luciferase luminescence, overnight; AID 624352; actives 0.72% (n = 360,000);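 active = inhibition of the luminescence signal of 40% or more relative to plate controls, in a single-dose primary screen at 18.75 µM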
Mdm2 MdmX conf – confirmation of inhibitors of human Mdm2/MdmX interaction, set 2; shares compounds with HIF-2a block; SaOS-2 split-luciferase Mdm2/MdmX complementation, luminescence; inhibition, % at 8 µM; actives 99% (n = 740);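 active = mean inhibition of the luminescence signal across two replicates at or above 26 percent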
Target sequence (O15151 whole entry, looked up): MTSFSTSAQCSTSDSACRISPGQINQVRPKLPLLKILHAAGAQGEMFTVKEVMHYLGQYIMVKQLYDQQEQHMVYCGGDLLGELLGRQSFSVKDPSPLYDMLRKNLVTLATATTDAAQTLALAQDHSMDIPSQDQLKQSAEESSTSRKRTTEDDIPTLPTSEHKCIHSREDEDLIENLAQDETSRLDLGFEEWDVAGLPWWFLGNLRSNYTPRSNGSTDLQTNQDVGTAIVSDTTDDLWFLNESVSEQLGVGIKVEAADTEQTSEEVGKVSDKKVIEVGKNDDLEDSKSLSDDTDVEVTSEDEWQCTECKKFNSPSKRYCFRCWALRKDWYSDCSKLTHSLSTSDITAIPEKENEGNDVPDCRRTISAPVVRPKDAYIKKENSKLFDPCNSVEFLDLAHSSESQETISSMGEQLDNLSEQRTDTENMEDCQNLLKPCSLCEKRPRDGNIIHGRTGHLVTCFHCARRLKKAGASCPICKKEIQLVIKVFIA
Target sequence (Q00987 whole entry, looked up): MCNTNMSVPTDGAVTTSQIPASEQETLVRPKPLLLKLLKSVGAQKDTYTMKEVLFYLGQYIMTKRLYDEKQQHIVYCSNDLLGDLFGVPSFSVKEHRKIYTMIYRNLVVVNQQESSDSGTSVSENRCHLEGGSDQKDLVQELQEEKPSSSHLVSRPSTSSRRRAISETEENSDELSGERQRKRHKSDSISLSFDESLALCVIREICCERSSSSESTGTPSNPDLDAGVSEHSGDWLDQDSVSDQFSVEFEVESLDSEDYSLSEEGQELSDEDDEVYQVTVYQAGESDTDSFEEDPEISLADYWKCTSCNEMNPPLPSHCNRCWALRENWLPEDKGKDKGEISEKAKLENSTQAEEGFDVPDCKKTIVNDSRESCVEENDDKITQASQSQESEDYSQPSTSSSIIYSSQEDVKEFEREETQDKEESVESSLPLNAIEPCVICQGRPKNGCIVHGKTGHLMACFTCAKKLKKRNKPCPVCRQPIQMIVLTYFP
HIF-2a conf – confirmation of HIF-2a inhibitors; shares compounds with HIF-2a block; 786-0 RCC cells, HIF-2a luciferase reporter luminescence, overnight; actives 56% (n = 1,800); AID 651580; inhibition, % at 18.8 µM;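 active = mean inhibition across four replicates of at least 40 percent at the single tested concentration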
HIF-1a cs – counter-screen for HIF-2a inhibitors: HIF-1a inhibition in MiaPaCa-2 cells; shares compounds with HIF-2a block; MiaPaCa-2 HIF-1a luciferase reporter, desferoxamine, overnight; inhibition, % at 18.8 µM; actives 72% (n = 1,800);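 active = mean inhibition of the reporter signal across four replicates at the single tested dose of 50% or more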
Numbers without * were called inactive; ? = inconclusive; · = no result given.

SMILES | CF NFkB block | PAX8 inh HTS | EWS-Fli inh | KKLEB tox | HIF-2a block | HIF-2a conf | HIF-1a cs | others
C[C@H](CO)N1C[C@H](C)[C@H](CN(C)C(=O)c2ccccc2)OCCCC[C@H](C)Oc2ccc(NC(=O)c3ccncc3)cc2C1=O | · | 3 | -6 | · | · | · | ·
COc1ccc(CN2[C@@H](CC(C)=O)c3ccc(/C=C/C(C)=O)cc3S2(=O)=O)cc1 | 22 | 0 | 19 | 9 | 43* | 6 | 48
CN1[C@H](C(=O)NC2Cc3ccccc3C2)[C@@H](CO)[C@@H]2Cn3c(ccc(-c4ccncc4)c3=O)[C@@H]21 | · | 11 | -5 | · | · | · | ·
O=c1[nH]c(CN2CCN(S(=O)(=O)/C=C/c3ccccc3)CC2)nc2cc(Cl)ccc12 | -10 | 14 | 23 | -24 | 50* | 18 | 93*
c1ccc(-c2nnnc3ccccc23)cc1 | 9 | 34 | 8 | -9 | 14 | · | ·
Cc1ccc(Sc2cc(NCCCO)c([N+](=O)[O-])c3nonc23)cc1 | -2 | 11 | 17 | -8 | -20 | · | ·
COc1ccccc1C(c1c(N)n(C)c(=O)n(C)c1=O)C(C)[N+](=O)[O-] (stereo not given) | -17 | 1 | 11 | 13 | 12 | · | ·
O=C(CN(C1CCCCC1)S(=O)(=O)c1ccccc1)NCC1CCCO1 (stereo not given) | 12 | -9 | 1 | 3 | 14 | · | ·
COc1cc(/C=C/C(=O)c2ccc(C)cc2)ccc1OCC#N | 41 | 8 | -25 | -38 | 86* | 25 | 102*
C[C@@H]1CCCCO[C@@H](CN(C)C)[C@H](C)CN([C@@H](C)CO)C(=O)c2cc(NC(=O)Cc3ccccc3)ccc2O1 | · | -3 | -3 | · | · | · | ·
CC(C)CC#Cc1ccc2c(c1)O[C@H](CN(C)S(=O)(=O)c1cccc(F)c1)[C@H](C)CN([C@H](C)CO)S2(=O)=O | · | · | 9 | · | · | · | ·
C[C@@H]1CN([C@H](C)CO)C(=O)c2cc(NS(=O)(=O)c3ccc(Cl)cc3)ccc2O[C@@H](C)CCCCO[C@@H]1CN(C)Cc1ccc(C(F)(F)F)cc1 | · | 5 | -3 | · | · | · | ·
Cc1nc2cc(-c3cccc(F)c3)nn2c(C)c1CCC(=O)NC(C)c1ccc2c(c1)OCCO2 (stereo not given) | -10 | 14 | 41 | -15 | 46* | 72* | 42
O=C(C[C@@H]1CC[C@@H](NC(=O)C2CCOCC2)[C@H](CO)O1)Nc1ccccc1 | · | · | -6 | · | · | · | ·
CCC(=O)N1CC2(C1)CN(Cc1ccccc1Cl)[C@H](CO)c1c2c2ccc(OC)cc2n1C | · | · | -7 | · | · | · | ·
NC(N)=Nc1nc(-c2ccccc2)c2cc(F)ccc2n1 | -108 | 32 | 34 | 16 | 40* | 16 | 79*
CS(=O)(=O)c1ccc(C(=O)OCC(=O)N2CCOCC2)cc1[N+](=O)[O-] | 43 | -1 | -6 | -7 | 6 | · | ·
CCc1ccc(-c2nc(CSCC(=O)NCc3ccco3)c(C)o2)cc1 | -10 | 64* | 84* | -5 | 40* | 44* | 39
CCc1nnc(NC(=O)c2nc(S(=O)(=O)Cc3ccc(C)cc3)ncc2Cl)s1 | 94* | 6 | · | -82* | 50* | 63* | 108* | Mdm2 MdmX conf=103*
COc1cccc(-c2ccc([C@@H]3[C@H](C#N)N(C(=O)Cc4ccccc4)[C@H]3CO)cc2)c1 | · | 12 | -1 | · | · | · | ·
COc1ccccc1N1C(=O)C=C(Sc2nc(C)cc(C)n2)C1=O | -5 | -9 | 9 | 6 | 58* | 63* | -13
C[C@@H]1CN([C@H](C)CO)S(=O)(=O)c2ccc(C#CC3CCCCC3)cc2O[C@H]1CN(C)Cc1cccnc1 | · | · | 46 | · | · | · | ·
O=C(NCC[C@H]1CC[C@@H](NS(=O)(=O)c2ccc(Cl)cc2)[C@H](CO)O1)Nc1ccc(F)cc1 | · | 4 | -6 | · | · | · | ·
O=C(C[C@@H]1C[C@H]2c3cc(NC(=O)c4cccnc4)ccc3O[C@H]2[C@H](CO)O1)NCc1cc(F)ccc1F | · | 0 | 10 | · | · | · | ·
CCS(=O)(=O)N1CC2(C1)[C@H](c1ccccc1)[C@H](CO)N2Cc1ccccn1 | · | -16 | 3 | · | · | · | ·
SMILES | CF NFkB block | PAX8 inh HTS | EWS-Fli inh | KKLEB tox | HIF-2a block | HIF-2a conf | HIF-1a cs | others
O=C(C[C@@H]1C[C@H]2c3cc(NC(=O)c4cccnc4)ccc3O[C@H]2[C@H](CO)O1)NCCc1ccccc1 | · | -33 | -1 | · | · | · | ·
O=C(Nc1cc(F)ccc1F)N1CC(=O)N2[C@H](C1)[C@H](c1ccc(-c3ccccc3)cc1)[C@@H]2CO | · | -15 | 0 | · | · | · | ·
c1ccc(CNc2nc(NCc3ccccc3)c3ccccc3n2)cc1 | -28 | · | · | -19 | 26 | · | · | Mdm2 MdmX conf=103*
Cc1ccc(C(=O)Nc2ccc3ncccc3c2)cc1 | -10 | 22 | 66* | -64* | 43* | 51* | 28
Cc1cc(C)c(C)c(S(=O)(=O)ON2C(=O)c3ccccc3C2=O)c1C | 69* | · | 56* | -53* | 56* | 50* | 8
CN(C)CC(=O)N[C@H]1CC[C@H](CCNC(=O)C2CC2)O[C@H]1CO | · | · | 15 | · | · | · | ·
C[C@H]1CN([C@@H](C)CO)C(=O)c2cc(Br)cnc2O[C@H]1CN(C)S(=O)(=O)c1ccccc1 | · | · | -9 | · | · | · | ·
CC1(C)C(=O)Nc2ccccc2N1C(=O)Cn1ncc(Cl)c(Cl)c1=O | 7 | 56 | 42 | 6 | 5 | · | · | Mdm2 MdmX conf=58*
O=C(C[C@@H]1CC[C@H](NC(=O)NC2CCCC2)[C@@H](CO)O1)NCc1ccc(F)cc1 | · | -10 | -4 | · | · | · | ·
CC(SC#N)C(=O)C12CC3CC(CC(C3)C1)C2 (stereo not given) | 44 | -3 | 3 | -22 | 46* | 24 | 12
CCOC(=O)CNC(=O)CSc1nnc(NC(=O)c2ccc(C)cc2)s1 | 7 | 20 | 42 | -18 | 45* | 65* | -12
COC(=O)c1sc2nc(C)cc(C)c2c1N | -24 | -31 | -15 | 16 | -73 | · | ·
COc1cccc(NC(=O)Nc2nc(-c3ccc(OC)c(OC)c3)cs2)c1 | 109* | 104* | 65* | -100* | -122 | · | · | Mdm2 MdmX conf=103*
CCc1nnc(NC(=O)c2nc(S(=O)(=O)Cc3cccc(C)c3)ncc2Cl)s1 | 90* | 28 | · | -90* | 85* | · | · | Mdm2 MdmX conf=103*
Cc1c(C#N)c(N)nc2c3c(sc12)NC(=O)CC3c1ccc(Cl)cc1 (stereo not given) | -39 | 15 | 50 | 0 | 40* | 18 | 17
COc1cccc(/C=N/Nc2ncccc2[N+](=O)[O-])c1OC | 3 | 35 | 66* | -6 | 51* | 74* | 31
COc1ccc(C(C(=O)NC2CCCC2)n2c(CSCCOc3ccccc3)nc3ccccc32)cc1 (stereo not given) | · | -10 | 44 | · | 43* | 74* | 63*
